The first assay addresses ZDHHC20. Put plainly: pooled miR-30 sensor sort-seq; sequence = guide strand. As to conditions: shRNA.
Sequence TTCTTCAGCTCCATTCTCCAGC registered a sensor-assay potency score (higher = more potent) of -0.419.

The sequence TTGTTGTCTTTCTTGGCTGAAT registered a sensor-assay potency score (higher = more potent) of -1.21.

TAAAGTACTCTAAAACTGTTGC displayed a sensor-assay potency score (higher = more potent) of 0.215.

Sequence TATAGATAGGTAAAGCTCTTGC came in with a sensor-assay potency score (higher = more potent) of -0.117.

In turn, TTTCTTGTTGTCTTTCTTGGCT yielded a sensor-assay potency score (higher = more potent) of -0.0932.

For the sequence TCTTGTTGTCTTTCTTGGCTGA, the sensor-assay potency score (higher = more potent) is 0.533.

With TTTTGCACGTGTATCTGTCAGT, the sensor-assay potency score (higher = more potent) is -0.551.

The target in the next assay is ZDHHC24. The description is as above. As to conditions: shRNA.
The sequence CCTGTGAGCAACATGAGCCAGG yielded a sensor-assay potency score (higher = more potent) of -2.43.

The sequence TCCCATGGAAGAGCAGCCCAGC came in with a sensor-assay potency score (higher = more potent) of -1.99.

The sequence TTGCCGAAGCCCACGCAGCGGC gave a sensor-assay potency score (higher = more potent) of -1.27.

Regarding TAGCAGTAAGCCCAGCCCTGGC, the sensor-assay potency score (higher = more potent) was -1.6.

With TGAAGCAGCAGGCACAGGAAGG, the sensor-assay potency score (higher = more potent) is -1.8.

For the sequence TGAGCAACATGAGCCAGGGAAG, the sensor-assay potency score (higher = more potent) was -1.75.

In turn, TAGTTGCCGAAGCCCACGCAGC came in with a sensor-assay potency score (higher = more potent) of -1.53.

TTGAGCAGCTGGAAGGCGGCCA displayed a sensor-assay potency score (higher = more potent) of -0.092.

In the case of AGACACTCTGCCTGTGAGCAAC, the sensor-assay potency score (higher = more potent) was -2.01.

TCTGCCTGTGAGCAACATGAGC returned a sensor-assay potency score (higher = more potent) of -1.73.

As to TGCCAGAGACACTCTGCCTGTG, the sensor-assay potency score (higher = more potent) was -0.683.

Take TGTGAGCAACATGAGCCAGGGA: the sensor-assay potency score (higher = more potent) was -0.189.

In the next assay the target is ZDHHC4. The assay is described as above. As to conditions: shRNA.
For the sequence TTATACAGGAAAATATCTGTGC, the sensor-assay potency score (higher = more potent) was found to be 0.584.

As for TTGGAAACATCACTTCATCAAA, the sensor-assay potency score (higher = more potent) was -1.15.

TTGCTTTTGTTATAATGCCAGG gave a sensor-assay potency score (higher = more potent) of -1.32.

As for ATCTCTTGAAGGTTGCTCCGAA, the sensor-assay potency score (higher = more potent) is -0.154.

ATACAGGACAAACAACAGGTAG had a sensor-assay potency score (higher = more potent) of -1.34.

For the sequence TAAATCTGACATCACCACCAAG, the sensor-assay potency score (higher = more potent) is -0.923.

TACAGGACAAACAACAGGTAGC showed a sensor-assay potency score (higher = more potent) of -0.502.

Sequence TACTGAATAAGAAAGACCGTGT had a sensor-assay potency score (higher = more potent) of 0.745.

Take TAGAAAGATCTCTTGAAGGTTG: the sensor-assay potency score (higher = more potent) worked out at 0.193.

Consider TACCACTCGTTAGTAGTCTGGT, for which the sensor-assay potency score (higher = more potent) was -0.0383.

TAAACGGGAACTACAGCTCAAA registered a sensor-assay potency score (higher = more potent) of -0.745.

In the case of TTTGCTTTTGTTATAATGCCAG, the sensor-assay potency score (higher = more potent) was -0.404.

The next assay concerns the target ZDHHC6. The assay is described as above. As to conditions: shRNA.
For the sequence TTCTGCAGTGATGTGAACGTGG, the sensor-assay potency score (higher = more potent) was found to be 0.312.

The sequence TTATTCTTGAAACACCTTCTAT had a sensor-assay potency score (higher = more potent) of -0.81.

The sequence TTGGTAACCACAACAGTTGTTG returned a sensor-assay potency score (higher = more potent) of -0.394.

In turn, TTCTTGTAGATTTTCAAACTTG had a sensor-assay potency score (higher = more potent) of -0.053.

For the sequence ATTTTGTCTCCATATAACCAGT, the sensor-assay potency score (higher = more potent) is -1.42.

Regarding TTTGTCTCCATATAACCAGTAT, the sensor-assay potency score (higher = more potent) was -0.758.

TATTCTTGAAACACCTTCTATA gave a sensor-assay potency score (higher = more potent) of -0.715.

The sequence AACTGTTCTATTGTTAAGCTGT gave a sensor-assay potency score (higher = more potent) of -0.493.

TGAAATTCACACTTCCTCCAGT displayed a sensor-assay potency score (higher = more potent) of -0.0351.

The values are drawn from the OligoGym collection.
Further: reference of the scale not given here.
